Assay outcomes as filed in PubChem.
NOD2 RIPK2 PPI: NOD2-RIPK2 binding disruptors in cells, primary screen, fluorescence, CHO cells, BLA complementation. inhibition, % at 4.98 µM. CCF4 ratio. Receptor-interacting serine/threonine-protein kinase 2 (Homo sapiens), O43353. 0.38% of 360,000 active; in the data active means inhibition above about 21%
ABHD5-PLIN5 inh: ABHD5-PLIN5 interaction inhibitors, primary screen, cell lysate, split luciferase complementation, luminescence. Perilipin-5 (Homo sapiens) + 1-acylglycerol-3-phosphate O-acyltransferase ABHD5 (Homo …. Split G. princeps luciferase complementation, 4 h. inhibition, % at 4 µM. AID 602281, 2012. 0.78% of 360,000 active;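 active means inhibition above the mean inhibition across every tested compound plus 3 SD, cut at about 22% in these data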
PRMT1 inh: PRMT1 methyltransferase inhibitors, primary screen, biochemical, fluorescence polarization. inhibition, % at 2.79 µM. recombinant PRMT1, activity-based probe fluorescence polarization. 1.3% of 370,000 active. AID 652257, 2013. Protein arginine N-methyltransferase 1 (Homo sapiens), Q99873;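 active means inhibition above about 21% made by adding two undisclosed values, limit read from the data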
TLR4-MyD88 BLA: inhibitors of TLR4-MyD88 association in cells, primary screen, cell-based, HeLa CL3-4, BLA complementation, FRET ratio | Toll-like receptor 4 (Homo sapiens) + Myeloid differentiation primary response protein … | HeLa CL3-4 TLR4/MyD88 BLA complementation | 0.18% of 200,000 active | inhibition, % at 8.4 µM | AID 861, 2007; in the data active means inhibition above about 25%
Target sequence (O00206 whole entry, looked up): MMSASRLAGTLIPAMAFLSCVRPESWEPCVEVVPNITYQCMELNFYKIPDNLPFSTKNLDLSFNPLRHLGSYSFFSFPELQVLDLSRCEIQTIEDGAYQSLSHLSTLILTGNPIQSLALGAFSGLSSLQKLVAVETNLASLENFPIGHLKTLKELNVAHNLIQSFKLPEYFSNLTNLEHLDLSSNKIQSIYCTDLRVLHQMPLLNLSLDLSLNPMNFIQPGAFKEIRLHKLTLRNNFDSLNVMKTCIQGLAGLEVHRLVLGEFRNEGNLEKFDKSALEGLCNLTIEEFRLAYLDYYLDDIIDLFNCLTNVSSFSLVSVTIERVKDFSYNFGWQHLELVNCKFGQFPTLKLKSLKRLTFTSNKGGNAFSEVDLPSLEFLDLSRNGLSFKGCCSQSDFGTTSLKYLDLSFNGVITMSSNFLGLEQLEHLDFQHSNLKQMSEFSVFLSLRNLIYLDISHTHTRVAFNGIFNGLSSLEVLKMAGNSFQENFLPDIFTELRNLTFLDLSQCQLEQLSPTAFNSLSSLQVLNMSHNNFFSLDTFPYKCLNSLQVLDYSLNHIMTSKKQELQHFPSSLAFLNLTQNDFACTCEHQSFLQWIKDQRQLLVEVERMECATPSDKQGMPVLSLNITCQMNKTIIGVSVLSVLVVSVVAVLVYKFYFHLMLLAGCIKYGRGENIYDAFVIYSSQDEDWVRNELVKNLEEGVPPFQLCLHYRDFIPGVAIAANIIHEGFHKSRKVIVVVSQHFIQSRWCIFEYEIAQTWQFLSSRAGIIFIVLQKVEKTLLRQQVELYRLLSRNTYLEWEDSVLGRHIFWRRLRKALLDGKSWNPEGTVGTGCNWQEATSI
Target sequence (Q99836 whole entry, looked up): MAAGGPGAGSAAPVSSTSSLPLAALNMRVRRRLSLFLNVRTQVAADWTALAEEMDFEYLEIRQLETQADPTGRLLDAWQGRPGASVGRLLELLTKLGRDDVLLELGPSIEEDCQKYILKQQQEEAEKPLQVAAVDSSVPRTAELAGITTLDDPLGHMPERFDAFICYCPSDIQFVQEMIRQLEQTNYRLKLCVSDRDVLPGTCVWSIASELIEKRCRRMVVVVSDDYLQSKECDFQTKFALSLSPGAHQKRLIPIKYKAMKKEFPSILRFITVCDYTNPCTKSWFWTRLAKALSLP
rCAG binder-1: binders of r(CAG) RNA repeats, primary screen, biochemical, fluorescence; 1.3% of 370,000 active; r(CAG) RNA repeat, TO-PRO-1 dye displacement fluorescence; inhibition, % at 3 µM;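 active means inhibition above the plate cutoff, the mean of all test compounds on that plate plus 3 SD, cut at about 35% in these data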;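 further: higher means more dye released from RNA so lower well fluorescence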
TLR9-MyD88 inh: inhibitors of TLR9-MyD88 association in cells, primary screen, cell-based, CHO, BLA complementation, fluorescence | 0.21% of 340,000 active | CCF4 FRET ratio | inhibition, % at 4.98 µM | Toll-like receptor 9 (Homo sapiens) + Myeloid differentiation primary response protein … | AID 504734, 2011;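 active means inhibition above the mean over all tested compounds plus 3 SD, cut at about 21% in these data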
rCAG binder conf: small molecules binding CAG repeat RNA – biochemical, fluorescence, confirmation; shares compounds with rCAG binder-1; r(CAG) RNA repeat, TO-PRO-1 dye displacement fluorescence; inhibition, % at 3 µM; 70% of 4,300 active; AID 652065, 2013;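 active means inhibition above a per-plate cutoff, the mean inhibition of sample wells plus 3 SD, cut at about 35% in these data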;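 further: loss of TO-PRO-1 fluorescence as compound displaces dye from 1x1 AA loop RNA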
DNA CAG counter: displacement of TO-PRO-1 from CAG DNA duplex, counter-screen for rCAG RNA repeat binder project, biochemical, fluorescence, TO-PRO-1 dye, d(CAG) DNA oligo | shares compounds with rCAG binder-1 | d(CAG) DNA oligo TO-PRO-1 dye displacement | inhibition, % at 3 µM | 94% of 4,300 active | AID 652068, 2013;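 active means inhibition above its plate's cutoff, the mean test-well inhibition plus 3 SD, cut at about 4.8% in these data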;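 further: hits displace the dye from DNA and so lower well fluorescence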
dCAG dye DR: inhibitors of DNA CAG/GTC TO-PRO-1 complex, dose response, counter-screen for rCAG RNA repeat binder project, biochemical, fluorescence, TO-PRO-1 dye | shares compounds with rCAG binder-1 | DNA CAG/GTC duplex TO-PRO-1 dye displacement fluorescence | IC50, µM | 20% of 250 active | AID 686960, 2013; in the data active means IC50 below about 10 µM
dCAG DNA bind: TO-PRO-1 dye complex inhibitors on d(CAG) DNA, dose response, counter-screen, biochemical, fluorescence, late stage. shares compounds with rCAG binder-1. d(CAG) DNA duplex TO-PRO-1 dye displacement. IC50, µM. 80% of 30 active. AID 720649, 2013
rCAG binder-2: molecules binding r(CAG) RNA repeats, late stage dose response, late-stage follow-up, biochemical, fluorescence, dose response, powder samples; shares compounds with rCAG binder-1; r(CAG) RNA TO-PRO-1 dye displacement; IC50, µM; 100% of 30 active
Large screens that a line does not name were inactive (follow-up assays come after a bar, where shown). Compounds with a hit are over-represented: about 3.3% of the library has one in this group of screens. Unless noted, how the calls were made is not given here.

COc1ccc(C2CC(c3c(O)n(CCc4ccccc4)c(=O)[nH]c3=O)=NN2)cc1OC (centres undefined)	rCAG binder-1 41.9 (no result: TLR4-MyD88 BLA) | rCAG binder conf inactive | DNA CAG counter 8.0
Cc1ccccc1-n1c(O)c(/C=N/NC(=O)c2ccccc2O)c(=O)[nH]c1=S	rCAG binder-1 56.2 (no result: TLR4-MyD88 BLA) | rCAG binder conf 35.0 | DNA CAG counter 9.0
O=C1NCN(c2ccccc2)C12CCN(C(c1ccnc3ccccc13)c1nnnn1C1CCCC1)CC2 (centres undefined)	none (no result: TLR4-MyD88 BLA, TLR9-MyD88 inh)
CN(C)S(=O)(=O)c1cc(NC(=O)COC(=O)Cc2ccccc2)ccc1Cl	none
NC(Cc1ccc(N(CCCl)CCCl)cc1)C(=O)O (centres undefined)	none (no result: NOD2 RIPK2 PPI, ABHD5-PLIN5 inh, TLR4-MyD88 BLA, TLR9-MyD88 inh)
O=C(O)CCC(=O)NCCC1=c2ccccc2=N/C1=C\c1c(O)n(Cc2ccc(F)cc2)c(=S)[nH]c1=O	rCAG binder-1 35.1 (no result: TLR4-MyD88 BLA) | rCAG binder conf 36.7 | DNA CAG counter 13.0
O=C1NC(=O)N(Cc2ccc(F)cc2)C(=O)/C1=C/c1cccs1	none
C/C(=N\NC(=O)c1ccccc1O)c1c(O)n(C2CCCCC2)c(=O)[nH]c1=O	rCAG binder-1 82.8 (no result: TLR4-MyD88 BLA) | rCAG binder conf 76.9 | DNA CAG counter 34.5 | dCAG dye DR 3.09 | dCAG DNA bind 2.03 | rCAG binder-2 0.817
COC12c3ccccc3-c3ccccc3C1C(C(=O)O)C2C(=O)O (centres undefined)	none (no result: TLR4-MyD88 BLA, TLR9-MyD88 inh)
O=C1NC(=O)N(Cc2ccccc2Cl)C(=O)/C1=C/c1cccs1	rCAG binder-1 55.6 | rCAG binder conf inactive | DNA CAG counter inactive
CC(=O)NC1=C(N2CC2C)C(=O)C(NC(C)=O)=C(N2CC2C)C1=O (centres undefined)	none (no result: TLR4-MyD88 BLA)
CC(=O)N1CCN(c2ccc([N+](=O)[O-])cc2C=C2C(=O)NC(=O)NC2=O)CC1	rCAG binder-1 35.6 | rCAG binder conf inactive | DNA CAG counter inactive
CN(C)c1ccc(/C=C2\C(=O)NC(=O)N(Cc3ccc(F)cc3)C2=O)cc1	none (no result: TLR4-MyD88 BLA)
O=C(N/N=C/c1c(O)n(CCC2=CCCCC2)c(=O)[nH]c1=O)c1ccccc1	rCAG binder-1 46.4 | rCAG binder conf 40.3 | DNA CAG counter 10.9
N#CC1=C(N)Oc2c(c(=O)oc3ccccc23)C1c1cccnc1 (centres undefined)	none
Oc1c(Cl)cccc1Cc1cc(Cl)cc(Cl)c1O	rCAG binder-1 58.9 (no result: TLR4-MyD88 BLA) | rCAG binder conf 61.8 | DNA CAG counter 16.2 | dCAG dye DR inactive
CC[C@@H](C(=O)[C@@H](C)[C@@H](O)[C@H](C)CCc1ccc(C)c(O)c1C(=O)O)[C@H]1O[C@](CC)([C@H]2CC[C@](O)(CC)[C@H](C)O2)C[C@@H]1C	rCAG binder-1 57.8 (no result: TLR4-MyD88 BLA) | rCAG binder conf 60.2 | DNA CAG counter 12.3 | dCAG dye DR inactive
CNc1ccc2oc(C[C@H]3O[C@@]4(CC[C@H]3C)O[C@H]([C@H](C)C(=O)c3ccc[nH]3)[C@H](C)C[C@H]4C)nc2c1C(=O)O	PRMT1 inh 25.6, rCAG binder-1 78.5 (no result: TLR4-MyD88 BLA) | rCAG binder conf 38.3 | DNA CAG counter 7.3
Cc1cc(/C=C2\C(=O)NC(=O)N(Cc3ccccc3Cl)C2=O)c(C)n1-c1ccc(C(=O)O)cc1	rCAG binder-1 38.6 | rCAG binder conf 58.8 | DNA CAG counter 18.0
COc1ccc(CN2C(=O)NC(=O)/C(=C/c3ccc([N+](=O)[O-])o3)C2=O)cc1	none (no result: NOD2 RIPK2 PPI, ABHD5-PLIN5 inh, PRMT1 inh, rCAG binder-1, TLR9-MyD88 inh)
c1ccc(N2[C@@H]3CC[C@H]2c2ccccc2C3)cc1	none (no result: TLR4-MyD88 BLA)
O=C1/C(=C\c2ccc(Cl)c(Cl)c2)N2CCC1CC2	none (no result: TLR4-MyD88 BLA)
Cc1ccc(-n2c(=S)[nH]c3ccccc3c2=O)cc1F	rCAG binder-1 36.2 (no result: TLR4-MyD88 BLA) | rCAG binder conf inactive | DNA CAG counter 8.9
Cc1cccc(OCC(O)CN2CC2)c1 (centres undefined)	none (no result: TLR4-MyD88 BLA)
COc1ccc(-n2nnnc2C(CCc2ccccc2)N2CCC3(CC2)C(=O)NCN3c2ccccc2)cc1 (centres undefined)	none (no result: TLR4-MyD88 BLA, TLR9-MyD88 inh)
CS(=O)(=O)CCN1CC2CCCC(C2)C1	none (no result: TLR4-MyD88 BLA)
O=C1NC(=O)N(Cc2ccc(F)cc2)C(=O)/C1=C\c1ccoc1	rCAG binder-1 48.2 (no result: TLR4-MyD88 BLA) | rCAG binder conf 37.8 | DNA CAG counter 11.4
O=C(N/N=C/c1c(O)n(C2CC2)c(=S)[nH]c1=O)c1ccccc1O	rCAG binder-1 37.8 | rCAG binder conf inactive | DNA CAG counter 6.0
O=C(N/N=C/c1c(O)n(-c2ccccc2)c(=S)[nH]c1=O)c1ccccc1	none (no result: TLR4-MyD88 BLA, TLR9-MyD88 inh)
Cc1cc(OCC(=O)NC(Cc2ccc(Cl)cc2)C(=O)O)c2c3c(c(=O)oc2c1)CCC3 (centres undefined)	rCAG binder-1 54.3 (no result: TLR4-MyD88 BLA) | rCAG binder conf 53.7 | DNA CAG counter 15.5
O=c1[nH]c(=S)n(CCC2=CCCCC2)c(O)c1C=NCc1cccnc1	none
CCS(=O)(=O)Nc1cccc(C(=C2CCCCC2)c2cnc[nH]2)c1	none (no result: TLR4-MyD88 BLA)
CCOc1cc(C2C(C#N)=C(N)Oc3c2c(=O)oc2ccccc32)ccc1OC(=O)c1cccs1 (centres undefined)	rCAG binder-1 46.5 | rCAG binder conf inactive | DNA CAG counter 15.1
O=C(N/N=C/c1c(O)n(CCC2=CCCCC2)c(=S)[nH]c1=O)c1ccccc1	rCAG binder-1 69.6 | rCAG binder conf 73.5 | DNA CAG counter 32.3 | dCAG dye DR inactive | dCAG DNA bind 2.21 | rCAG binder-2 0.987
